Reference: PubChem BioAssay (NCI)
Several values for one entry are separate records, joined by “and”; a condition that tells them apart may be missing. Equal values may be shown once. The panel holds about 83,000 compounds, 20% with a hit somewhere; the sample as a whole holds those more often.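 Activity criterion: percent growth below 10, measured after cells in 96-well plates were exposed to a single compound concentration for 48 hours.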 Activity calls are given as the source filed them.

Columns and labels:
Assay in all cases: NCI-60 one-dose screen, 48 h (100 = growth as untreated, 0 = no growth, -100 = all killed)
Conditions in all cases: 10 µM unless noted
NCI-H23 lung = system: NCI-H23 lung
NCI-H226 lung = system: NCI-H226 lung
NCI-H322M lung = system: NCI-H322M lung
HOP-62 NSCLC = system: HOP-62 NSCLC
NCI-H460 lung = system: NCI-H460 lung
HOP-92 NSCLC = system: HOP-92 NSCLC
NCI-H522 lung = system: NCI-H522 lung
A549/ATCC NSCLC = system: A549/ATCC NSCLC
786-0 renal = system: 786-0 renal
COLO 205 colon = system: COLO 205 colon
DU-145 prostate = system: DU-145 prostate
K-562 leukemia = system: K-562 leukemia
MALME-3M melanoma = system: MALME-3M melanoma
MDA-MB-231 breast = system: MDA-MB-231 breast
RXF 393 renal = system: RXF 393 renal
SF-268 CNS = system: SF-268 CNS
SF-295 CNS = system: SF-295 CNS
SF-539 CNS = system: SF-539 CNS
UACC-257 melanoma = system: UACC-257 melanoma
M14 melanoma = system: M14 melanoma

SMILES | growth (NCI-H23 lung) | growth (NCI-H226 lung) | growth (NCI-H322M lung) | growth (HOP-62 NSCLC) | growth (NCI-H460 lung) | growth (HOP-92 NSCLC) | growth (NCI-H522 lung) | growth (A549/ATCC NSCLC) | growth (786-0 renal) | growth (COLO 205 colon) | growth (DU-145 prostate) | growth (K-562 leukemia) | growth (MALME-3M melanoma) | growth (MDA-MB-231 breast) | growth (RXF 393 renal) | growth (SF-268 CNS) | growth (SF-295 CNS) | growth (SF-539 CNS) | growth (UACC-257 melanoma) | growth (M14 melanoma)
CCCCCn1sc(=O)n(Cc2ccc(CNC(=O)C(C)c3ccc(CC(C)C)cc3)cc2)c1=O (centres undefined) | 102% (inactive) and -73.4% (active) | 94.3% (inactive) and 37.3% (inactive) | 99.5% (inactive) and 67.6% (inactive) | 99.1% (inactive) and -43.2% (active) | 102% (inactive) and 22.9% (inactive) | 73.6% (inactive) and -66.2% (active) | 85.4% (inactive) and -59.6% (active) | 97.4% (inactive) and -19.1% (active) | 95.8% (inactive) and -86.5% (active) | 122% (inactive) and -57.5% (active) | 99.9% (inactive) and -93.4% (active) | 2.12% (active) | 99.8% (inactive) and -72.1% (active) | 93.3% (inactive) and -54.7% (active) | -91.7% (active) | 94.5% (inactive) and -59.7% (active) | 94.3% (inactive) and 47.1% (inactive) | 93.6% (inactive) and -92.8% (active) | 96.7% (inactive) and -19.5% (active) | 95.2% (inactive) and -67.6% (active)
O=C(O)CN(CCN(CC(=O)O)CC(=O)O)CCN(CC(=O)O)CC(=O)O | -19% (active) and 104% (inactive) and 110% (inactive) | 15.7% (inactive) and 98.6% (inactive) and 90.3% (inactive) | -3.44% (active) and 107% (inactive) and 116% (inactive) | -75.5% (active) and 97.4% (inactive) and 99.5% (inactive) | -51.4% (active) and 119% (inactive) | 103% (inactive) and 102% (inactive) | -27.9% (active) and 107% (inactive) and 88.5% (inactive) | -85.5% (active) and 106% (inactive) and 98.9% (inactive) | -20.3% (active) and 102% (inactive) and 105% (inactive) | 23% (inactive) and 91.5% (inactive) and 104% (inactive) | -12.6% (active) and 114% (inactive) and 106% (inactive) | 4.41% (active) and 114% (inactive) and 103% (inactive) | -4.09% (active) and 112% (inactive) and 102% (inactive) | 35.8% (inactive) and 100% (inactive) and 90.7% (inactive) | -19.3% (active) and 108% (inactive) and 109% (inactive) | 1.46% (active) and 114% (inactive) and 105% (inactive) | -23.9% (active) and 112% (inactive) and 105% (inactive) | -42.7% (active) and 104% (inactive) | 0.783% (active) and 105% (inactive) and 102% (inactive) | 18.2% (inactive) and 88.8% (inactive) and 102% (inactive)
CCc1c(CC(=O)O)c2cc(C)ccc2n1Cc1ccc(Cl)cc1 | 97.3% (inactive) and 90% (inactive) | 94.9% (inactive) and 97.8% (inactive) | 76.3% (inactive) and 280% (inactive) | 94.7% (inactive) and 70.2% (inactive) | 103% (inactive) and 95.8% (inactive) | 88% (inactive) and 91.7% (inactive) | 85% (inactive) and 81.5% (inactive) | 89.1% (inactive) and 87.3% (inactive) | 106% (inactive) and 47% (inactive) | 123% (inactive) | 106% (inactive) and 105% (inactive) | 152% (inactive) | 95.1% (inactive) and 200% (inactive) | 110% (inactive) and 100% (inactive) | 76.8% (inactive) | 96.3% (inactive) and 99.4% (inactive) | 91.6% (inactive) and 84.9% (inactive) | 97.4% (inactive) and 90.2% (inactive) | 87.7% (inactive) | 101% (inactive) and 85.4% (inactive)
O=c1c2ccccc2nc2n1Cc1nc3ccccc3c(=O)n1C2 | 92.2% (inactive) and 100% (inactive) | 89.5% (inactive) and 97.8% (inactive) | 97.8% (inactive) and 102% (inactive) | 114% (inactive) and 105% (inactive) | 95.1% (inactive) and 101% (inactive) | 95.3% (inactive) and 114% (inactive) | 89.9% (inactive) and 93.3% (inactive) | 102% (inactive) and 100% (inactive) | 103% (inactive) and 104% (inactive) | 111% (inactive) and 130% (inactive) | 96.4% (inactive) and 102% (inactive) | 107% (inactive) and 62.5% (inactive) | 80.1% (inactive) and 108% (inactive) | 99.2% (inactive) and 105% (inactive) | 107% (inactive) and 108% (inactive) | 87.5% (inactive) and 103% (inactive) | 105% (inactive) and 112% (inactive) | 99% (inactive) and 102% (inactive) | 98.3% (inactive) and 112% (inactive) | –
